What was measured:
[1] = biological target: Serine/threonine-protein kinase PAK 4 (Homo sapiens) (UniProt O96013); conditions: at 1 µM
[2] = biological target: Serine/threonine-protein kinase PAK 4 (Homo sapiens) (UniProt O96013); conditions: at 10 µM
[3] = biological target: Serine/threonine-protein kinase PAK 5 (Homo sapiens) (UniProt Q9P286); conditions: at 1 µM
[4] = biological target: Serine/threonine-protein kinase PAK 5 (Homo sapiens) (UniProt Q9P286); conditions: at 10 µM
[5] = biological target: Serine/threonine-protein kinase PAK 6 (Homo sapiens) (UniProt Q9NQU5); conditions: at 1 µM
Sequence of Serine/threonine-protein kinase PAK 6 (Homo sapiens) (Q9NQU5 whole entry, looked up, the tested form may be a part): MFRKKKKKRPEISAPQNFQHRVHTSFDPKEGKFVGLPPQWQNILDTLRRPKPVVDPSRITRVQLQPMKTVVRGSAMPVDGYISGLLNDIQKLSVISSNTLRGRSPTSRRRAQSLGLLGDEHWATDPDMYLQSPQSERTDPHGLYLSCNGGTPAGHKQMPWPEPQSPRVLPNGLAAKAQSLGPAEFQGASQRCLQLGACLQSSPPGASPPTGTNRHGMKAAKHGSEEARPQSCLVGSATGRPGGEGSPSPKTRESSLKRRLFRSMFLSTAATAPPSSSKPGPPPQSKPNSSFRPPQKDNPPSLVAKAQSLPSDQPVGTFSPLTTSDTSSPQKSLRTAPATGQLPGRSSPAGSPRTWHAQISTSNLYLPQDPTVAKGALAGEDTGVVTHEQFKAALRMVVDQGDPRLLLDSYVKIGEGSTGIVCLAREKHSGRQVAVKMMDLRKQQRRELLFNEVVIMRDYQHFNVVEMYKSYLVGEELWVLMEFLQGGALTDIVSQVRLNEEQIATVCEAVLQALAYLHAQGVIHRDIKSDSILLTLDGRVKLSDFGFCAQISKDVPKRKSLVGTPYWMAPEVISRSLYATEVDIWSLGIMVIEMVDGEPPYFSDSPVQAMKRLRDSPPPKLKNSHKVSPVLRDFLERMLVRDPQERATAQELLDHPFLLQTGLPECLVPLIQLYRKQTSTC

[6] = biological target: Serine/threonine-protein kinase PAK 6 (Homo sapiens) (UniProt Q9NQU5); conditions: at 10 µM
[7] = biological target: PAS domain-containing serine/threonine-protein kinase (Homo sapiens) (UniProt Q96RG2); conditions: at 10 µM
Sequence of PAS domain-containing serine/threonine-protein kinase (Homo sapiens) (Q96RG2 whole entry, the tested form may be a part): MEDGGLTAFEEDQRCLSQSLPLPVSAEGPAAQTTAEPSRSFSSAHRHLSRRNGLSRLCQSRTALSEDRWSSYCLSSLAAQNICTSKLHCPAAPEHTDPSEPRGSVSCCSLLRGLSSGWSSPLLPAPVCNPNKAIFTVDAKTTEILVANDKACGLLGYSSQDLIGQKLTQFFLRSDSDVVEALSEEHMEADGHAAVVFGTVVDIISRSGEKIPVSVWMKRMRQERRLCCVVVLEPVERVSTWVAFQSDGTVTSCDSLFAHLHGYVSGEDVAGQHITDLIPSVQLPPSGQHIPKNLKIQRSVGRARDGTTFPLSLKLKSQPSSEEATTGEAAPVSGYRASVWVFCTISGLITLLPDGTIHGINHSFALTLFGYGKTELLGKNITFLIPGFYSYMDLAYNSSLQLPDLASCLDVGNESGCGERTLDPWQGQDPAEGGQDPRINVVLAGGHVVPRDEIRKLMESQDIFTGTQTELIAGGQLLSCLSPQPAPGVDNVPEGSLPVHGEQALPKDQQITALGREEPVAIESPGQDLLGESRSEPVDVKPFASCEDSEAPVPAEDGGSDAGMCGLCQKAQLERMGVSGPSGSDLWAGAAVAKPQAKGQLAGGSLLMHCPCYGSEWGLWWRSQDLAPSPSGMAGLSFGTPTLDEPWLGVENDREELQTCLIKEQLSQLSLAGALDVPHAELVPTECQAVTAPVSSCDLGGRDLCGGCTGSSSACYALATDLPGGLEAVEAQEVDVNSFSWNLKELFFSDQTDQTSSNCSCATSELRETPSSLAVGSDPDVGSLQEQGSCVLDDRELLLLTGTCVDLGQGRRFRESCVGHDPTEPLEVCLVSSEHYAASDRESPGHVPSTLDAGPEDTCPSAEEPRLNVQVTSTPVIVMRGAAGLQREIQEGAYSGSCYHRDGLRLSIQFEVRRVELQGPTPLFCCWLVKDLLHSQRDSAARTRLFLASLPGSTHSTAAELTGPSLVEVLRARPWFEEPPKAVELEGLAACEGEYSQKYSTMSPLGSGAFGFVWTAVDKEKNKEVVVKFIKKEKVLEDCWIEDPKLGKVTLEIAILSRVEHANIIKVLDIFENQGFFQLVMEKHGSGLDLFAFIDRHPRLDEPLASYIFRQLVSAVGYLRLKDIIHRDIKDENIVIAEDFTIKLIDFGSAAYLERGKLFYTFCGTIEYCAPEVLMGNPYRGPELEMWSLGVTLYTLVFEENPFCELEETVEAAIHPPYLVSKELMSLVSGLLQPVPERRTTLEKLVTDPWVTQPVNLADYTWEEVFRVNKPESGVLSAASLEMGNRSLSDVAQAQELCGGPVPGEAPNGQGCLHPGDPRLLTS

[8] = biological target: Activated CDC42 kinase 1 (Homo sapiens) (UniProt Q07912); conditions: at 1 µM
Sequence of Activated CDC42 kinase 1 (Homo sapiens) (Q07912 whole entry, looked up): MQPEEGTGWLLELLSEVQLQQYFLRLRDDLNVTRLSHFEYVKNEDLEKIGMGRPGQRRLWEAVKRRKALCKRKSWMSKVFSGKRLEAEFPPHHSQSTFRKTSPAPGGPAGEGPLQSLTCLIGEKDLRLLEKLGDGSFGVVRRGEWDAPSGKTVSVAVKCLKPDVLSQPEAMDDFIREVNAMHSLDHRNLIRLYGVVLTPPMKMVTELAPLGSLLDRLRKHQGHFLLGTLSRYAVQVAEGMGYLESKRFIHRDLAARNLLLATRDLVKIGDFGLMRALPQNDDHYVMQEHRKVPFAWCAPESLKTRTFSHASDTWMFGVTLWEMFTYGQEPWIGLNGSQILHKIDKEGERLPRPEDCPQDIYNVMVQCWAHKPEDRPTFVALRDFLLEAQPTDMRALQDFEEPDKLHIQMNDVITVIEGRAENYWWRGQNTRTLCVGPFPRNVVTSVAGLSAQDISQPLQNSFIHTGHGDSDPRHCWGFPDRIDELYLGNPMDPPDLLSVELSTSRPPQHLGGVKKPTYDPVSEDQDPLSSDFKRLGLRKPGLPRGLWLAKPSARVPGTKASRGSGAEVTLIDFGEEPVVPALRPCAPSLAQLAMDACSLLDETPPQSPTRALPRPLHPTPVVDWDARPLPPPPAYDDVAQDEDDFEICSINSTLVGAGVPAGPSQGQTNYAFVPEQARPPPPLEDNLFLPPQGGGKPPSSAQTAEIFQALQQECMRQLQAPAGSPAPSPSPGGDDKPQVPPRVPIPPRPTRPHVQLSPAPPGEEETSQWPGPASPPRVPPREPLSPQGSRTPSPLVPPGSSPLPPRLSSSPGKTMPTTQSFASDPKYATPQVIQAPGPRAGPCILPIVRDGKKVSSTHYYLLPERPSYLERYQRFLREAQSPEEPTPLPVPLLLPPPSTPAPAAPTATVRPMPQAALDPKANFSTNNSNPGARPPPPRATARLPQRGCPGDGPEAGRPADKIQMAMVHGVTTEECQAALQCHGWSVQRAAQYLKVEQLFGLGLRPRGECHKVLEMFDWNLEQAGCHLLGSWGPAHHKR

[9] = biological target: Activated CDC42 kinase 1 (Homo sapiens) (UniProt Q07912); conditions: at 10 µM
[10] = biological target: ALK tyrosine kinase receptor (Homo sapiens) (UniProt Q9UM73); conditions: at 1 µM
[11] = biological target: ALK tyrosine kinase receptor (Homo sapiens) (UniProt Q9UM73); conditions: at 10 µM
[12] = biological target: T1, Activin receptor type-1B (Homo sapiens) (UniProt P36896); conditions: at 1 µM
T1 sequence (whole entry): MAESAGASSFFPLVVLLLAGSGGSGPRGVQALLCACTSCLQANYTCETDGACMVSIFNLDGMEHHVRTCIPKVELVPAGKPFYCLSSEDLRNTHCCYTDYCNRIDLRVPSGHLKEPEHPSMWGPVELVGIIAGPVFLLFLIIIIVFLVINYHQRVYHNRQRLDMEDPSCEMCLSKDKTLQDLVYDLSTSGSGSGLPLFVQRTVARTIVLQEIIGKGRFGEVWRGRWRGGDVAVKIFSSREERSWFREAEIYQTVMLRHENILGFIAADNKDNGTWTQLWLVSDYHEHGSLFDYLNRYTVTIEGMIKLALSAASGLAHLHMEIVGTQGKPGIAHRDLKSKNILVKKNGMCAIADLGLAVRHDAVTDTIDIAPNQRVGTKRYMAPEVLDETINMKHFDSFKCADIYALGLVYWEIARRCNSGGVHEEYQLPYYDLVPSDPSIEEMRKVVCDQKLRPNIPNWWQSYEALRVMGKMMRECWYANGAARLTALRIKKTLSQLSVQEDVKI

[13] = biological target: T1, Activin receptor type-1B (Homo sapiens); conditions: at 10 µM
[14] = biological target: T2, AMP-activated protein kinase (AMPK) alpha-1/beta-1/gamma-1 (Homo sapiens) (UniProt P54619+Q9Y478+Q13131); conditions: at 1 µM
[15] = biological target: T2, AMP-activated protein kinase (AMPK) alpha-1/beta-1/gamma-1 (Homo sapiens); conditions: at 10 µM
[16] = biological target: T3, AMP-activated protein kinase, AMPK (Homo sapiens) (UniProt P54646+O43741+P54619+Q9UGJ0+Q9Y478+Q13131+Q9UGI9); conditions: at 1 µM
[17] = biological target: T3, AMP-activated protein kinase, AMPK (Homo sapiens); conditions: at 10 µM
[18] = biological target: T4, NUAK family SNF1-like kinase 1 (Homo sapiens) (UniProt O60285); conditions: at 1 µM
T4 sequence (whole entry): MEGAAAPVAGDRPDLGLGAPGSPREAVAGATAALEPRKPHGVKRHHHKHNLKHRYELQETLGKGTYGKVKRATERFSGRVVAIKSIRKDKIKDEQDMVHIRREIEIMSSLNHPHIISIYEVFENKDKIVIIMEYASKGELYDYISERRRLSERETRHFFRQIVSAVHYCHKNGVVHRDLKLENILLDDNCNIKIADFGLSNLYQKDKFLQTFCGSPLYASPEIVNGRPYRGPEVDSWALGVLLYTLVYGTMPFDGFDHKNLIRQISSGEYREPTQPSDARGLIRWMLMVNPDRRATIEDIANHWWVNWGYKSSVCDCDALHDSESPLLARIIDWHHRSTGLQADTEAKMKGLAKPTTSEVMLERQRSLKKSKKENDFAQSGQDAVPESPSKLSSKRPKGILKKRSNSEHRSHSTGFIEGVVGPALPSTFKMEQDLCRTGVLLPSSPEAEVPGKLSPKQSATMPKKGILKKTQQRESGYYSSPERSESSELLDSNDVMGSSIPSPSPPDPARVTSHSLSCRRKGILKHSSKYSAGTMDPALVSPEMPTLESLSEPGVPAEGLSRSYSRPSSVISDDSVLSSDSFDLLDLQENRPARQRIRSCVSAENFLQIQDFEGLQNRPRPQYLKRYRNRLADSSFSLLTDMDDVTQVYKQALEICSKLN

[19] = biological target: T4, NUAK family SNF1-like kinase 1 (Homo sapiens); conditions: at 10 µM
[20] = biological target: T5, Mitogen-activated protein kinase kinase kinase 5 (Homo sapiens) (UniProt Q99683); conditions: at 1 µM
T5 sequence (whole entry): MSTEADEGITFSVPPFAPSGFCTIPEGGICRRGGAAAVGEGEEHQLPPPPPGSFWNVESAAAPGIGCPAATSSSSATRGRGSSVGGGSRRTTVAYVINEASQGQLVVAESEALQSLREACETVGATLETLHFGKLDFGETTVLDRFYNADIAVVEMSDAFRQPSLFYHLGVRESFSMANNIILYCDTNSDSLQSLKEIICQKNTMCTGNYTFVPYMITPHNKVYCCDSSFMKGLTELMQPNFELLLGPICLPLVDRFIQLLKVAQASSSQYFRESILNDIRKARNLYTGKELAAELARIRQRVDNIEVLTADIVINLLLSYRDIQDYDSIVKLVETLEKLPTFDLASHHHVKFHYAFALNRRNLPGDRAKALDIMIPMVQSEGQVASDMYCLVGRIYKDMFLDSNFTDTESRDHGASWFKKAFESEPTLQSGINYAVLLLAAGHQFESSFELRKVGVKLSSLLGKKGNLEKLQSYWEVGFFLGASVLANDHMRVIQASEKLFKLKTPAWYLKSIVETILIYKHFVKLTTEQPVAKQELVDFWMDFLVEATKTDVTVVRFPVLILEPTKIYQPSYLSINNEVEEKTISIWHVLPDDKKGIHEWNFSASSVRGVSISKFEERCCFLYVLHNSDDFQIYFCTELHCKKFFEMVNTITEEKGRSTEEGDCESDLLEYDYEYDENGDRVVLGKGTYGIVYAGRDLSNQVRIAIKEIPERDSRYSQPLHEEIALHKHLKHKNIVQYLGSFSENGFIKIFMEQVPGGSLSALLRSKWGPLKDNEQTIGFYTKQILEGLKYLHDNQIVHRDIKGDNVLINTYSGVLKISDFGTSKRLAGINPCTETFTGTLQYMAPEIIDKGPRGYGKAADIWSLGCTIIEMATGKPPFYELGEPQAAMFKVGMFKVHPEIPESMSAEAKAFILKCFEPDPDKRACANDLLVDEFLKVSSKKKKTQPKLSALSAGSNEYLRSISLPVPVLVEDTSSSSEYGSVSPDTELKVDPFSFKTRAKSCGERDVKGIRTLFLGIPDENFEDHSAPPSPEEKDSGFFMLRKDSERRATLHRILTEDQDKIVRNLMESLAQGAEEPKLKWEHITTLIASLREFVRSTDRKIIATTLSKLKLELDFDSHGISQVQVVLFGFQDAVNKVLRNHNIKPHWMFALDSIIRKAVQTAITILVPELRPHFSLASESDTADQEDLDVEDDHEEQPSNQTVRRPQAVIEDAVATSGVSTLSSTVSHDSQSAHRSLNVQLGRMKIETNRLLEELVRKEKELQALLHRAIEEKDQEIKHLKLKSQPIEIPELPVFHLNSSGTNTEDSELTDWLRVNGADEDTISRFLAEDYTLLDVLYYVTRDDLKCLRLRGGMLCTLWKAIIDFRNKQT

Sequence of Serine/threonine-protein kinase PAK 4 (Homo sapiens) (O96013 whole entry, looked up): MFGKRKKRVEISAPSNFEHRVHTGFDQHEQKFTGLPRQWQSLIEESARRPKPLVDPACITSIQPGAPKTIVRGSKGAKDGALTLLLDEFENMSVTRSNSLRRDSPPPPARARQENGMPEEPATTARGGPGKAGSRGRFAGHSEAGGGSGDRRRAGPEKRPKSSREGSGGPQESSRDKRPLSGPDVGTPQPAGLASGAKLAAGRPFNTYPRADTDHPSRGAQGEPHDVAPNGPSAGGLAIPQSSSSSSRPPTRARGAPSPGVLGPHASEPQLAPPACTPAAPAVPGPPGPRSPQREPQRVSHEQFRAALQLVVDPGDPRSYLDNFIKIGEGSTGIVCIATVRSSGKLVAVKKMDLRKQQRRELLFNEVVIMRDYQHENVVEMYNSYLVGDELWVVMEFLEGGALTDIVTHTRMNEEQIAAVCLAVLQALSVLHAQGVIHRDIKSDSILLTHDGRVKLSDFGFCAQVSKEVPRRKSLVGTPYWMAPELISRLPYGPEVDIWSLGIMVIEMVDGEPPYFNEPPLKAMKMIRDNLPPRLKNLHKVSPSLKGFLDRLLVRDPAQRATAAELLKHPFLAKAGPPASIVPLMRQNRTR
Sequence of Serine/threonine-protein kinase PAK 5 (Homo sapiens) (Q9P286 whole entry, looked up): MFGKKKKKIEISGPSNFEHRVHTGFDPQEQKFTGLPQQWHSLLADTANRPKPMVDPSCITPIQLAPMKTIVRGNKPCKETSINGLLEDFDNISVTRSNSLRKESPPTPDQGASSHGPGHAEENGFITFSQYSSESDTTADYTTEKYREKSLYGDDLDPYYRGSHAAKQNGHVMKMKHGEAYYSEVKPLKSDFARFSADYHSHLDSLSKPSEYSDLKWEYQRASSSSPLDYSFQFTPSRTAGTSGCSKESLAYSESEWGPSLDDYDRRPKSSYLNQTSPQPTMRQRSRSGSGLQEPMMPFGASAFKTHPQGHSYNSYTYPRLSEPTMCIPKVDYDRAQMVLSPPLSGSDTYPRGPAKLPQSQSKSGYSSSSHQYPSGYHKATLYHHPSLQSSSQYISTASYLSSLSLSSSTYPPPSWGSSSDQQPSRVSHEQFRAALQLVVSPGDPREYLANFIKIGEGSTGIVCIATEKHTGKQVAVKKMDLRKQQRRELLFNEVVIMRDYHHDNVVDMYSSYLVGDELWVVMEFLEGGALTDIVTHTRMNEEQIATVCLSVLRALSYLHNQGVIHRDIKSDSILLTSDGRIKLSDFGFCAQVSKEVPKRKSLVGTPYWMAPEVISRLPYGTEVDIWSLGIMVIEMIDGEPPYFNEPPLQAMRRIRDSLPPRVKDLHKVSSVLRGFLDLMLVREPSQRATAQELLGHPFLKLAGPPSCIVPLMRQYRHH

Structure (SMILES)	residual activity [1] [%]	residual activity [2] [%]	residual activity [3] [%]	residual activity [4] [%]	residual activity [5] [%]	residual activity [6] [%]	residual activity [7] [%]	residual activity [8] [%]	residual activity [9] [%]	residual activity [10] [%]	residual activity [11] [%]	residual activity [12] [%]	residual activity [13] [%]	residual activity [14] [%]	residual activity [15] [%]	residual activity [16] [%]	residual activity [17] [%]	residual activity [18] [%]	residual activity [19] [%]	residual activity [20] [%]
Cc1cc(Nc2nc(-c3ccccc3)nc3ccccc23)n[nH]1	9	2	21	3	47	7	121	13	0	70	15	96	76	15	3	5	3	3	-1	94
N#CCCc1ccc2c(c1)-c1[nH]c3ccc([N+](=O)[O-])cc3c1CC(=O)N2	13	4	16	7	55	16	52	32	13	73	45	67	23	57	29	27	17	10	8	
CN(C)c1ccc(/C=C2\C(=O)Nc3ccccc32)cc1	100	83	95	77	83	77	23	89	62	80	27	127	105	92	50	97	56	93	80	92
Ic1cccc(CSc2nnc(-c3ccncc3)o2)c1	91	84	91	72	89	73	106	75	60	73	68	98	105	35	25	45	32	105	60	80
Oc1ccc(Nc2nc(-c3ccc(Cl)cc3)cs2)cc1	103	98	106	104	109	103	126	89	80	82	62	104	110	105	90	119	100	107	84	96
Oc1ccc(-c2nc(-c3ccc(F)cc3)c(-c3ccncc3)[nH]2)cc1	107	96	99	85	88	84	34	81	27	83	82	57	8	102	86	109	86	122	93	92

— ChEMBL document CHEMBL2218924, “A broad activity screen in support of a chemogenomic map for kinase signalling research and drug discovery” (Biochem J, 2013)
